This passage reports Potency results from PubChem BioAssay (NCATS).

Results filed as inconclusive are left out. Where a call stands in place of a potency, no number is given. The source made the active and inactive calls. The call rests on the fitted dose curve; in most records, active means well fitted inhibition curve with a large enough effect; inconclusive means small, poorly fitted or top-dose-only effect; inactive means flat fitted curve, though single readings scatter. Where a SMILES comes first, the peptide text is derived from it. Bridges are numbered along the chain shown (N, C = ends). [ ]: non-standard residue; d: D form. hArg = N=C(N)NCCCC[C@H](N)C(=O)O; Mpa = O=C(O)CCS
Potency means the concentration at half of the fitted maximal effect.

This test relates to CP203. Briefly: qHTS profiling for inhibitors of Plasmodium falciparum proliferation (AID 504749). Further: nearly all actives have a fitted effect of over 60% in size. The note with it: P. falciparum in erythrocytes, SYBR Green DNA, 72 h; series mostly up to 28.7 µM. From the text: NIH National Institute of Allergy and Infectious Diseases [NIAID] NIH Chemical Genomics Center [NCGC] MLPCN Grant: None Assay Provider: Xinzhuan Su, NIAID NCGC Assay Overview: Plasmodium falciparum is a virulent malarial parasite that kills 1-2 million people worldwide each year. Transmitted by mosquitoes, the sporozoite form of the parasite enters the blood stream to infect hepatocytes, where they become merozoites that infect red blood cells (erythrocytes). Within erythrocytes, merozoites begin a […] cycle of growth and division, after which the parasite is released to infect new red blood cells. Gametocytes, which form within erythrocytes as well, circulate in the bloodstream and are ingested by the mosquito, thereby completing the life cycle. To profile malarial isolates for differential chemical responses and to identify inhibitors of malarial growth, an assay that measures P. falciparum growth and replication within erythrocytes was employed. This assay uses a DNA binding fluorescent dye (SYBR Green) to detect parasite DNA following cell lysis. Because mature erythrocytes lack DNA, only Plasmodium-derived DNA is detected.
NCGC Assay Protocol Summary: The SYBR Green viability assay was adapted from a method described previously (Plouffe et al., 2008). For screening 3 ul culture medium was dispensed into 1536 well black clear bottom plates (Aurora Biotechnologies) using a Multidrop Combi (Thermo Fisher Scientific Inc.), 23 nL compounds in DMSO were added by a pin tool (Kalypsys), and 5 ul of erythrocytes infected with P. falciparum (0.3% parasitemia, 2.5% hematocrit final concentration) were added. The plates were incubated at 37 C in a humidified incubator in 5% CO2 for 72 h, and 2 ul lysis buffer (20 mM Tris HCl, 10 mM EDTA, 0.16% saponin, 1.6% triton X, 10X SYBR Green I supplied as 10,000X […] by Invitrogen) was added to each well. The plates were mixed for 25 sec with gentle shaking and incubated overnight at room temperature in the dark. The following morning, fluorescence intensity at 485(14) nm excitation and 535(25) nm emission wavelengths was measured on an EnVision (Perkin Elmer) plate reader. Plate reads were normalized relative to the control inhibitor (0.29 uM artemisinin) and vehicle (DMSO) wells present on each plate and then corrected by an algorithm using vehicle-only control plates at the beginning and end of the compound plate stack.
Turning to `CC[N+](CC)(CC(=O)Nc1c(C)cccc1C)Cc1ccccc1`, the Potency result is “inactive”. For `CN1CCN(C(=O)C2CCCCC2)CC1`, the Potency result was “inactive”.

On to `CC(=O)SC[C@@H](Cc1ccccc1)C(=O)NCC(=O)OCc1ccccc1`, for which the Potency entry is “inactive”. Turning to `Cc1ncc(CO)c(CN)c1O`, the Potency entry was “inactive”. For `CC(C)CCOC(=O)c1ccc(N(C)C)cc1`, the Potency result is “inactive”. Consider `COc1ccc2cc(CCC(C)=O)ccc2c1`, for which the Potency entry is “inactive”. Take `O=C(O)CCCc1ccccc1`: the Potency result is “inactive”. With `CC1CC(OC(=O)c2ccccc2O)CC(C)(C)C1` (stereo not given) the entry was “inactive”; with `CC(C)C[C@@H](N)C(=O)O`, “inactive”; with `Cc1onc(-c2ccccc2)c1-c1ccc(S(N)(=O)=O)cc1`, “inactive”.

As for `COc1ccccc1Oc1c(NS(=O)(=O)c2ccc(C(C)(C)C)cc2)nc(-c2ncccn2)nc1OCCO`, the Potency entry is “inactive”. The same measure for `COc1ccc(O)cc1`: “inactive”; for `CC[N+](C)(CC)CCOC(=O)C1c2ccccc2Oc2ccccc21`: “inactive”; for `CCOC(=O)[C@H](CCc1ccccc1)N[C@@H](C)C(=O)N1CCC[C@H]1C(=O)O`: “inactive”.

As to `Cc1cc(-n2nc3ccc(Cl)cc3n2)c(O)c(C(C)(C)C)c1`, the Potency result is “inactive”. Consider `O=C(NCN1CCOCC1)c1cnccn1`, for which the Potency result was “inactive”.

With `CC1CCN(CCCC(=O)c2ccc(F)cc2)CC1`, the Potency result was “inactive”. Take `NC(=O)[C@@H]1CSSCCC(=O)N[C@@H](CCCCN=C(N)N)C(=O)NCC(=O)N[C@@H](CC(=O)O)C(=O)N[C@@H](Cc2c[nH]c3ccccc23)C(=O)N2CCC[C@H]2C(=O)N1` ([Mpa][hArg]GDWPC-NH2; disulfide 1-7): the Potency result was “inactive”. Regarding `Cc1ccc(S(=O)(=O)NC(=O)NC2CCCCCCC2)cc1`, the Potency entry is “inactive”.

As to `CCc1nnc(NS(=O)(=O)c2ccc(N)cc2)s1`, the Potency entry is “inactive”. As for `Cc1cccc(C)c1NC(=O)CC12CCCN1CCC2`, the Potency result was “inactive”.

For the compound `CC(CN(C)C)C(C)(O)Cc1ccc(Cl)cc1` (stereo not given), the Potency was 13.5 µM (active). With `Cc1cc(=O)[nH]c(=S)[nH]1` the entry was “inactive”.

As for `C[C@H]1COc2c(C3(N)CC3)c(F)cc3c(=O)c(C(=O)O)cn1c23`, the Potency entry was “inactive”. As to `CC(=O)Oc1cccc(O)c1`, the Potency entry is “inactive”. The same measure for `NC(N)=NCCN1CCCCCCC1`: “inactive”. With `O=C(O)c1cc(=O)c2ccccc2o1` the entry was “inactive”; with `O=C(O)c1ccccc1OP(=O)(O)O`, “inactive”; with `CCCCCC(N)=O`, “inactive”.

Take `OCC(O)CS` (stereo not given): the Potency result is “inactive”. The same measure for `OCc1ccc(Cl)cc1Cl`: “inactive”; for `CCCCCC(C)N` (stereo not given): “inactive”. With `O=c1[nH]cnc2nc[nH]c12` the entry was “inactive”; with `CC(=O)Oc1cccc(C)c1`, “inactive”; with `Cc1cccc(Nc2ccccc2C(=O)O)c1C`, “inactive”.

Take `CCN(CC)S(=O)(=O)c1ccc(C(=O)O)cc1`: the Potency entry is “inactive”. The same measure for `NS(=O)(=O)c1ccc(C(=O)O)cc1`: “inactive”; for `COc1ccc(C(=O)NCc2ccc(OCCN(C)C)cc2)cc1OC`: “inactive”; for `Cc1cc(C)nc(NS(=O)(=O)c2ccc(N)cc2)n1`: “inactive”. With `Cc1[nH]c(C)c(Cl)c(=O)c1Cl` the entry was “inactive”.
